ST2 inh = inhibitors of human ST2 (IL1RL1) binding to IL-33, primary screen, biochemical, AlphaLISA; 2.3% of 78,000 active; AlphaLISA ST2-Fc/biotin-IL-33 interaction, 1 h; Interleukin-1 receptor-like 1 (Homo sapiens), Q01638; inhibition, % for hits at 17 µM; in the data active = inhibition above about 30%
Target sequence (Q01638 whole entry, looked up): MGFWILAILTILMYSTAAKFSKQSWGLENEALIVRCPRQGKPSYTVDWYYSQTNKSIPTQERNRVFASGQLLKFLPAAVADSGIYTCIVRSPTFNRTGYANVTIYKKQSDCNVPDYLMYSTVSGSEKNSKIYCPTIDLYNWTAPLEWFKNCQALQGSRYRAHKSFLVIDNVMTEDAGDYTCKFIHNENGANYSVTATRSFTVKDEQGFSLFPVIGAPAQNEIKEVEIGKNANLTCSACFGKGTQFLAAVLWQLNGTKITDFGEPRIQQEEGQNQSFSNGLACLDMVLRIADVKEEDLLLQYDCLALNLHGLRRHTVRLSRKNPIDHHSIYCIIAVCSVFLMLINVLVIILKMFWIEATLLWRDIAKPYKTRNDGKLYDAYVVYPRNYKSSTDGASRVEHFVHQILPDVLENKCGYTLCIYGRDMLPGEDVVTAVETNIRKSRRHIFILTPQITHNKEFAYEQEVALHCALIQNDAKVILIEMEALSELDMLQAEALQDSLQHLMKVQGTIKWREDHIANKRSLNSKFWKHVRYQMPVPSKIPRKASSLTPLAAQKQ
Hits are given with their value; - = inactive; ! = not active in a repeat. Shown is part of a subset that was picked to be rich in hits.

SMILES | ST2 inh
COc1ccc(/C=C/C2=NOC(O)(C(F)(F)F)C2)cc1 (stereo not drawn) | -
O=C1CC(NS(=O)(=O)N2CCCCC2)CN1CCCc1ccccc1 (stereo not drawn) | -
O=C(Nc1nc(-c2cc3ccccc3oc2=O)cs1)c1c(F)cccc1F | -
O=C1c2ccc([N+](=O)[O-])cc2C(=O)N1CN1CCCCC1 | -
Cc1cc(C)n2nc(SCCC(=O)NCCC(C)C)nc2n1 | -
CCOC(=O)c1c(N)n(-c2ccc(C)cc2C)c2nc3ccccc3nc12 | -
Cc1ccc(C2(O)CCN(C(=O)c3cn4ccsc4n3)CC2)nc1 | -
COc1cc(CN2CCN(c3cccc(C)c3C)CC2)cc([N+](=O)[O-])c1O | -
CC1CN(c2c3c(c(C#N)c4nc5ccccc5n24)CCC3)CC(C)O1 (stereo not drawn) | -
Cc1c(C)n2c3c(cccc13)CCC2 | 52.0%
O=[N+]([O-])c1cc2c(cc1CN1CCCCCC1)OCO2 | -
Cc1cccc2oc(-c3cc(N=Cc4ccc([N+](=O)[O-])cc4)ccc3O)nc12 | 30%
CC(NC(=O)COc1ccc(Cl)cc1Cl)C(=O)O (stereo not drawn) | -
CC(C)C1NC(=O)CNC(=O)C2CCCN2C(=O)C(Cc2c[nH]c3ccccc23)NC(=O)CNC(=O)C(C(O)c2ccc(O)cc2)NC(=O)CNC1=O (stereo not drawn) | -
CN1C[C@@H](NC(=O)Nc2ccccc2)C[C@H]1c1nc(-c2ccccc2)no1 | -
Cc1ccc(N2C(=O)C(N3C(=O)c4cccc([N+](=O)[O-])c4C3=O)C2c2cccs2)cc1F (stereo not drawn) | 32%
COc1cccc(CN2CCN(Cc3cccc(OC)c3OC)CC2)c1 | -
O=C(Nc1ccccc1)N[C@H]1C[C@H]2C(=O)NC[C@@H](CCC(=O)N3CCN(c4ccccn4)CC3)N2C1 | -
N#Cc1ccc(N=c2oc3ccccc3cc2C(=O)Nc2ccccc2)cc1 | 33%
Cn1ccnc1Sc1cc(N2CCOCC2)ccc1[N+](=O)[O-] | -
COc1ccc(S(=O)(=O)NC2CCCCC2C)cc1OC (stereo not drawn) | 34%!
CCOC(=O)CN1C(=O)CSc2ccc(S(=O)(=O)N3CCC(C)CC3)cc21 | -
COc1ccc(-c2ccnc(N[C@H]3CO[C@H]4[C@@H]3OC[C@@H]4NC(=O)Nc3cccc(C(F)(F)F)c3)n2)cc1 | -
O=C(CN1C(=O)c2ccccc2C1=O)Nc1ccc(Br)cc1C(=O)O | -
CN1C[C@@H](NC(=O)c2ccc(-c3ccccc3)cc2)C[C@H]1c1nc(-c2ccc(Cl)cc2)no1 | -
SMILES | ST2 inh
CCOc1ccc(/C=C2\N=C(c3cccc(C)c3)OC2=O)cc1 | -
COc1cc(C=O)ccc1OC(=O)N1CCOCC1 | -
CCOc1ccc2sc(C=NCc3ccco3)c(O)c2c1 | 31.0%
CSc1cccc(CN2CCCC(Nc3ccccc3)C2)c1 (stereo not drawn) | -
COc1cccc(-n2cc(C(=O)NC(C)C(=O)O)c3ccccc3c2=O)c1 (stereo not drawn) | -
O=C1N(Cc2ccc(F)c(F)c2)CCCC1(O)CNC1Cc2ccccc2C1 (stereo not drawn) | -
CCN1Cc2nc(OC)c(CNC(=O)C(=O)c3ccccc3)cc2C1=O | -
O=[N+]([O-])c1ccccc1OCC(O)CN1CCN(c2ccccc2F)CC1 (stereo not drawn) | -
Cc1cc(C)n(-c2nc3ccccc3[nH]c2=O)n1 | 46%
CN(Cc1ccccc1)C(=O)C1CCCN1S(=O)(=O)c1cccc2nsnc12 (stereo not drawn) | -
CCCCOc1ccc(/C=C2\N=C(c3cccc([N+](=O)[O-])c3)OC2=O)cc1 | -
CCSc1nnc2c(n1)OC(c1cc3c(cc1[N+](=O)[O-])OCO3)Nc1ccccc1-2 (stereo not drawn) | -
COc1ccc(/C=C2\N=C(c3ccc(-c4ccccc4)cc3)OC2=O)cc1 | -
CCc1ccc(CN2CCSCC2)cc1 | -
Cc1ccc(C)c(S(=O)(=O)N2CCN(c3nc(C)cc(Nc4ccccc4)n3)CC2)c1 | -
COc1ccc2oc(=Nc3cccc(C#N)c3)c(C(=O)NC(C)=O)cc2c1 | -
CN(C(=O)c1cc(-c2ccc(Br)cc2)on1)c1ccccc1 | -
C/C(=N\Oc1cc(NC(=O)CCCn2nc([N+](=O)[O-])cc2C)cc([N+](=O)[O-])c1)c1ccncc1 | -
Cc1ccc(Oc2ccc(C(F)(F)F)cc2NC(=O)c2cccnc2)cc1 | -
N#CCCn1nc(-c2ccccc2)cc1-c1ccccc1 | -
O=C1CC(c2cnn3cccnc23)c2cnn(Cc3cccnc3)c2N1 (stereo not drawn) | -
O=[N+]([O-])c1cc2c(cc1C=Nc1ccc(I)cc1)OCO2 | -
Cc1ccc(Nc2nc(-c3ccccc3)cs2)cc1 | -
CCCn1cc2c(c1-c1ccc(OC)cc1)c(=O)n(C)c(=O)n2C | -
Cc1[nH]c2c(Cl)cccc2c(=O)c1CN1CCCCC1C (stereo not drawn) | -
SMILES | ST2 inh
COc1ccc(-c2cc(N3CCN(S(=O)(=O)c4cc(OC)ccc4OC)CC3)ncn2)cc1 | -
COc1ccccc1/C=C/C1=NC(=C\c2cccc([N+](=O)[O-])c2)/C(=O)O1 | -
COc1ccc(CN[C@H]2C[C@H]3C(=O)NC[C@@H](CCC(=O)N4CCN(c5ccccn5)CC4)N3C2)cc1 | -
O=S(=O)(N=C(c1ccccc1F)N1CCOCC1)c1ccccc1 | -
Cc1cccc(C2=N/C(=C\c3sccc3C)C(=O)O2)c1 | 37%
N#Cc1cc2c(=O)n3ccccc3nc2n(Cc2ccccc2)c1=N | -
CCOc1ccc(N=c2scc(-c3ccc(F)cc3)n2CCCO)cc1 | 40.0%
Cc1ccc(-c2ccc(C(=O)NCCCn3ccnc3C(C)C)cn2)cc1 | -
O=[N+]([O-])c1ccc(C2CNC(c3ccccc3)O2)cc1 (stereo not drawn) | -
Brc1cc2c(cc1C(N1CCOCC1)N1CCOCC1)OCO2 | -
CCN(CC)CN1C(=O)C(=Nc2cccc(C(F)(F)F)c2)c2ccccc21 | 32%
O=C1OC(c2cccc(I)c2)=N/C1=C\c1ccc(Br)cc1 | -
COCCCNc1nc(Cc2ccccc2)nc2sc3c(c12)CCCC3 | -
COc1ccc(CNC(=O)c2cc3cc4ccc(OC)cc4nc3o2)cc1 | -
CN1CC2(CCN(C(=O)CCc3nc4ccccc4[nH]3)C2)OC1=O (stereo not drawn) | -
NC(=O)c1cc(-c2ccc(Cl)cc2)nc2ccccc12 | -
COc1cc(-c2ncnn2-c2ccc(Cl)cc2)cc(OC)c1OC | -
CC(C)C(C(=O)Nc1cccc(C(F)(F)F)c1)N1C(=O)c2ccccc2C1=O (stereo not drawn) | -
Cc1ccc(-c2csc(NC(=O)c3ccc(S(=O)(=O)N4CCc5ccccc54)cc3)n2)o1 | 39.0%
NC(=O)c1ccccc1NC(=O)c1cccc(C(=O)Nc2ccccc2C(N)=O)c1 | 30%
CCOC(=O)c1sc2nc(C)nc(NC3CCCCC3C)c2c1C (stereo not drawn) | -
CC(C)c1cc(C2CCCN2C(=O)c2cnn3c2CCCC3)no1 (stereo not drawn) | 32.0%
N#CCc1nc(-c2ccccc2)cs1 | -
COc1cc(OC)c(C=Nc2cc([N+](=O)[O-])ccc2C)cc1Br | -
CC(=O)N1CCN(c2ncccc2CNC(=O)CCCc2cccs2)CC1 | -
CC(C)c1ccc(C(=O)Nc2nncs2)cc1 | -
Cc1ccc(CSC2=NCCN2C(=O)c2cccs2)cc1 | -
CCCc1cc2c(=O)c(-c3ccccn3)coc2cc1OC(C)=O | -
Cc1ccc(S(=O)(=O)Nc2ccc(C(=O)O)cc2)cc1 | -

Screening data as filed in PubChem.
